For some assays here: Measured potencies and affinities stand elsewhere.
Legend:
Set-up in all cases: scale not given: direction of the effect not stated beside the values
[1] = target: Protein translocase subunit SecA (Escherichia coli (strain K12)) (UniProt P10408); test: Assay to Identify E. coli SecA ATPase Inhibitors; assay type: functional; details: 30 µM
[2] = target: T1, Ubiquitin-activating enzyme e1, putative (Leishmania donovani (strain BPK282A1)) (UniProt E9BSI1); test: Leishmania donovani Ubiquitin Activating Enzyme (LdE1); assay type: functional; details: 30 µM
T1 sequence (whole entry): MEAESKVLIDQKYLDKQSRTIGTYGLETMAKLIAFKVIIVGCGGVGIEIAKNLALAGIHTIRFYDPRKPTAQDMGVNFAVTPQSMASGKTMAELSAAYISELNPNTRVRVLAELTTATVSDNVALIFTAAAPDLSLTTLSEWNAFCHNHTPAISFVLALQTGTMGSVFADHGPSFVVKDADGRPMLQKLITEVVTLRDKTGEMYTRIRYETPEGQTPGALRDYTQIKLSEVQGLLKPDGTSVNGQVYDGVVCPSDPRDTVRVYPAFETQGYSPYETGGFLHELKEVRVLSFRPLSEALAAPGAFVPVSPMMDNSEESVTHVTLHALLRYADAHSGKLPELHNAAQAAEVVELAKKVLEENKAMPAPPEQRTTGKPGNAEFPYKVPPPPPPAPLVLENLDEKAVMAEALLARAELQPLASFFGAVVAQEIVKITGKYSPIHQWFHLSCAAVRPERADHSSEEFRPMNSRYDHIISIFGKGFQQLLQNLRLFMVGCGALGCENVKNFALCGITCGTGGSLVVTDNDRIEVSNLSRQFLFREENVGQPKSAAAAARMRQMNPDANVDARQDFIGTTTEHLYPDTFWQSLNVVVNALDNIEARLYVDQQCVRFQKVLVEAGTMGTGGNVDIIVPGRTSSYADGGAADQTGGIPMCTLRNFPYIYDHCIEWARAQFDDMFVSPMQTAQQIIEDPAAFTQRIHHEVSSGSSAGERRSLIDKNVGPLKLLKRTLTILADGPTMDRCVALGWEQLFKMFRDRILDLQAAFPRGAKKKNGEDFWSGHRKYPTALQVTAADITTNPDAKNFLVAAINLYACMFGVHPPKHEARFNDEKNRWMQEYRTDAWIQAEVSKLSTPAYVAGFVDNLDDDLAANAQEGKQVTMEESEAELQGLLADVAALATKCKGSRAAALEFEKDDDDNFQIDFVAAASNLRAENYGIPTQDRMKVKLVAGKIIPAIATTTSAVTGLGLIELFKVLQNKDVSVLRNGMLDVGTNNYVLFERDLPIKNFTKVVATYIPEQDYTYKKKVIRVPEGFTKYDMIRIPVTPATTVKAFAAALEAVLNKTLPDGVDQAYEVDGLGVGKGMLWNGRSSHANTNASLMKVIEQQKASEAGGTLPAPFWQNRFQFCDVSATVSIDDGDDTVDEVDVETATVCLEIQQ

[3] = target: AMP-activated protein kinase, AMPK (Homo sapiens) (UniProt P54646+O43741+P54619+Q9UGJ0+Q9Y478+Q13131+Q9UGI9); test: AMP-dependent Kinase enzyme assay. An in vitro enzyme assay that detects ADP turnover that is directly proportional to AMPK activity. This uses naive AMPK that is activated during the assay with MK-8722; assay type: functional; details: 30 µM
[4] = target: Sialic acid-binding Ig-like lectin 9 (Homo sapiens) (UniProt Q9Y336); test: Hs-Siglec9 ALPHAscreen SOP 20170721; details: 10 µM
Trypanosoma cruzi = test: Trypanosoma cruzi phosphomannomutase and mannose-1-phosphate guanylyltransferase assay; assay type: functional; details: 10 µM
[5] = target: T2, Arginase-2, mitochondrial (Homo sapiens) (UniProt P78540); test: in vitro enzyme assay to detect the production of urea directly proportional to the activity of Arginase II; assay type: functional; details: 33.3 µM; also: in the data most compounds retested in dose-response had high values
T2 sequence (whole entry): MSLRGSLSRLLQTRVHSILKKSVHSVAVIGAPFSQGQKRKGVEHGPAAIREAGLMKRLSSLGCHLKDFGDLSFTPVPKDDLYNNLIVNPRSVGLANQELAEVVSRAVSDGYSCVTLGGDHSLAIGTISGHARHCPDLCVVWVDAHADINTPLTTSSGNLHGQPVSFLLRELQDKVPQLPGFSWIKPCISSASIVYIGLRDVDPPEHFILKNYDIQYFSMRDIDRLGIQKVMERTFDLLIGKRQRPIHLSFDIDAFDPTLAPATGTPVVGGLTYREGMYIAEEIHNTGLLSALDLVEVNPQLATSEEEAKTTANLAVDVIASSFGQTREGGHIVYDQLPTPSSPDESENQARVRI

[6] = target: T3, Proteasome subunit beta (Trypanosoma cruzi) (UniProt O96673); test: Trypanosoma cruzi proteasome chymotrypsin-like activity (TcProtChymo) assay.; also: in the data most compounds retested in dose-response had high values; assay type: functional; details: 9.37 µM
T3 sequence (whole entry): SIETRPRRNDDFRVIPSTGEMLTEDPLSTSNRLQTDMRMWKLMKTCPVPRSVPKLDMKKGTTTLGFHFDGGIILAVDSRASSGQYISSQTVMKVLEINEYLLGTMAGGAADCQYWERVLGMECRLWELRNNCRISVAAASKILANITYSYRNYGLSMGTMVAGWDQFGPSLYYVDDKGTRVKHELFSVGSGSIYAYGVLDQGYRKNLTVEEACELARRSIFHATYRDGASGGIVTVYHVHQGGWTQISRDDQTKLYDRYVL

Homo sapiens = organism: Homo sapiens; test: To identify inhibition of the IFN signalling (Jak-Stat) pathway via expression of an eGFP reporter gene under the control of an IFN-stimulated response element (ISRE) containing MxA promoter.; assay type: functional; details: 30 µM
[7] = target: T4, Tyrosyl-tRNA synthetase, putative (Trypanosoma cruzi (strain CL Brener)) (UniProt Q4DSP6); test: Trypanosoma cruzi tyrosyl tRNA synthetase (TcYRS) _High Tyrosine SOP; assay type: functional; details: 30 µM; also: in the data most compounds retested in dose-response had high values
T4 sequence (whole entry): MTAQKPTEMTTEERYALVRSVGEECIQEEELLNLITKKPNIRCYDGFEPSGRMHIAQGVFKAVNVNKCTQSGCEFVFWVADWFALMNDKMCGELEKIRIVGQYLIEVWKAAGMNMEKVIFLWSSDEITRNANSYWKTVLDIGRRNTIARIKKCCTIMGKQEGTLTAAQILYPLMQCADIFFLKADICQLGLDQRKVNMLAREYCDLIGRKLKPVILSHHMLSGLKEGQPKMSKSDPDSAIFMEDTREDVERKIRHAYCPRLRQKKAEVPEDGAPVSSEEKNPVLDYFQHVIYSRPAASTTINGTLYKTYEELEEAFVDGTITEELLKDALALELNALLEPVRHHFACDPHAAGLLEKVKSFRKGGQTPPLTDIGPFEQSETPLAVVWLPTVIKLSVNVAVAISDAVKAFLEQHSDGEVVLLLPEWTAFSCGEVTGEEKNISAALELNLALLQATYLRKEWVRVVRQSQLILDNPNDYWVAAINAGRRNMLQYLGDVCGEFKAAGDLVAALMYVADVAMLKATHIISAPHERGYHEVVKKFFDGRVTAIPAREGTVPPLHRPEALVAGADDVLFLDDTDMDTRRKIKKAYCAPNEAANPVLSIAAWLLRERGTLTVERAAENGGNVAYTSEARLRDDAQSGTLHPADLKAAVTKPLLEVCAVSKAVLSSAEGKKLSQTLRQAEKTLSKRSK

[8] = target: T4, Tyrosyl-tRNA synthetase, putative (Trypanosoma cruzi (strain CL Brener)); test: Trypanosoma cruzi tyrosyl tRNA synthetase (TcYRS) SOP; assay type: functional; details: 30 µM
[9] = target: Chromo domain-containing protein 1 (Saccharomyces cerevisiae (strain ATCC 204508 / S288c) (Baker's yeast)) (UniProt P32657); test: ScCHD-1 Enzyme Inhibition Assay; assay type: functional; details: 30 µM; also: in the data most compounds retested in dose-response had high values
Chain of Chromo domain-containing protein 1 (Saccharomyces cerevisiae (strain ATCC 204508 / S288c) (Baker's yeast)) (P32657 whole entry, the tested form may be a part): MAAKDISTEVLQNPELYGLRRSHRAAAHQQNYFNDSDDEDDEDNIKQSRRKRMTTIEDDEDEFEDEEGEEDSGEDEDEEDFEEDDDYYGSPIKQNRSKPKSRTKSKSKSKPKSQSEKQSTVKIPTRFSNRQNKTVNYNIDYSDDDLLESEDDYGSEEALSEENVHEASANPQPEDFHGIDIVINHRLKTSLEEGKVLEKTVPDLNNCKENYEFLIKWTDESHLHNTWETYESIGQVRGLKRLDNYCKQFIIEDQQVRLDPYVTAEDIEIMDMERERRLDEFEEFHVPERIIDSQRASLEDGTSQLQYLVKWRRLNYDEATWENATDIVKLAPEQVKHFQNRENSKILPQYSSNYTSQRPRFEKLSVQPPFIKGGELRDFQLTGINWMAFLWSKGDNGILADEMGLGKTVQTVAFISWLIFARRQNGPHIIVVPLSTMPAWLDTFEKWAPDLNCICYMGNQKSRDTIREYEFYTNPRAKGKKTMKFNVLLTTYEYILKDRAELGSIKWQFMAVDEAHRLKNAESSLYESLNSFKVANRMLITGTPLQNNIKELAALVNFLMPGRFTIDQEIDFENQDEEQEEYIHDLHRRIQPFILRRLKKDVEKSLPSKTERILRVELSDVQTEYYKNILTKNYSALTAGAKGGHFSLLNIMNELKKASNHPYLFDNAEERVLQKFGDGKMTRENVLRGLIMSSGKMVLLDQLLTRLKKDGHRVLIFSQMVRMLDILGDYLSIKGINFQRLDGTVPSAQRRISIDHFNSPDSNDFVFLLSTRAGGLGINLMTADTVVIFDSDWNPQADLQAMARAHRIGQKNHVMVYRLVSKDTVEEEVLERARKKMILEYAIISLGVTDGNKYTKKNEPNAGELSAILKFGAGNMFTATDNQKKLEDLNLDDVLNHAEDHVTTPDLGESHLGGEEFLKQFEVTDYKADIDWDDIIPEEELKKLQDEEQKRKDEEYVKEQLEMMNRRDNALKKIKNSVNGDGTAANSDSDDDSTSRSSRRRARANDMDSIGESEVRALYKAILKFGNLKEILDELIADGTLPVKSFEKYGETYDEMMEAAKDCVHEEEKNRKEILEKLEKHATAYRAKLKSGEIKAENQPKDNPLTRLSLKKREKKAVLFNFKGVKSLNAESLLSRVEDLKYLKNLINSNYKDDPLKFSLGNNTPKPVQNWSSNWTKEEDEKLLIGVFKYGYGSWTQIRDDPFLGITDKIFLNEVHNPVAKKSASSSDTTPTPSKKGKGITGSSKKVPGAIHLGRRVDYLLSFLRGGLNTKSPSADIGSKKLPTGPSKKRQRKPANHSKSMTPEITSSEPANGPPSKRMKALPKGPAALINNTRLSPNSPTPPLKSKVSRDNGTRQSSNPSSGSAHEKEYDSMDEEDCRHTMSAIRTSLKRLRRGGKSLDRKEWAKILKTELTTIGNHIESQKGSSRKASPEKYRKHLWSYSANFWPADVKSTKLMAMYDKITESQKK

Chain of Protein translocase subunit SecA (Escherichia coli (strain K12)) (P10408 whole entry): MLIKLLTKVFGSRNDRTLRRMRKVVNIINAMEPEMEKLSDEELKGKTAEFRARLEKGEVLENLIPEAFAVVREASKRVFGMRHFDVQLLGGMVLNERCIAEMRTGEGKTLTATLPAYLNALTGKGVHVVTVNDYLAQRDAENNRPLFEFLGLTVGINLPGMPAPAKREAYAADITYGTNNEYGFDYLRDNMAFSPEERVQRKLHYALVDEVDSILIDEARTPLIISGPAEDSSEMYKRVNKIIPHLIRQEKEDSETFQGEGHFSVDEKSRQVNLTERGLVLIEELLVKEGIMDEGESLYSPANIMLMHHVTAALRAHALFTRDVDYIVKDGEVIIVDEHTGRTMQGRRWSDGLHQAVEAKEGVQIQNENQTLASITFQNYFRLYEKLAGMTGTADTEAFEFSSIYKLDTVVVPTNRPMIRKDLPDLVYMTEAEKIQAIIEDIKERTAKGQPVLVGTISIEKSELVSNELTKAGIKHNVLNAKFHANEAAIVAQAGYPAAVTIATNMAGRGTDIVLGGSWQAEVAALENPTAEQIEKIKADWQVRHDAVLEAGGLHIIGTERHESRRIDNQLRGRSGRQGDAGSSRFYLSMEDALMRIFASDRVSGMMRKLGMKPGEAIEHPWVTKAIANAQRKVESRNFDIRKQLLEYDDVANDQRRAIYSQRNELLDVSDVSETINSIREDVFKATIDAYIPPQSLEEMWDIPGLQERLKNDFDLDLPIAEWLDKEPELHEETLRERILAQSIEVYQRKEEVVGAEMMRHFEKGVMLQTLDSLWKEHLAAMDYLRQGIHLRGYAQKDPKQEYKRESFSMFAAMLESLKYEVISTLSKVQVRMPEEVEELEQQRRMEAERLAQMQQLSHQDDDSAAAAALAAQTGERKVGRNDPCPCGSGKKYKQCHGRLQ
Chain of Sialic acid-binding Ig-like lectin 9 (Homo sapiens) (Q9Y336 whole entry): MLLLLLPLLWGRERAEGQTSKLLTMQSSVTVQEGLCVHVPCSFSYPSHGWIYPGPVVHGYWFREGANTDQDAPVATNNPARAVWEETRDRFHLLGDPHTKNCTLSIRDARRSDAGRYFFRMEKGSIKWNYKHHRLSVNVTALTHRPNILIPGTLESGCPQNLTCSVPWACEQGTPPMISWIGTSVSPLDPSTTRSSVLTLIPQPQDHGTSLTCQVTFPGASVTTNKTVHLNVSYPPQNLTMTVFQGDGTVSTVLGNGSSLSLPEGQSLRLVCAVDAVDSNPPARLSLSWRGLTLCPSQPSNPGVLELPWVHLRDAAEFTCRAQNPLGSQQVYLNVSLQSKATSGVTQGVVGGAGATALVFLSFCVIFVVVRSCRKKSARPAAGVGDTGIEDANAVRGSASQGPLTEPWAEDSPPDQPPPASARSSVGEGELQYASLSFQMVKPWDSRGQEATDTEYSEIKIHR

Structure (SMILES) | Percent Effect [1] [%] | Percent Effect [2] [%] | Percent Effect [3] [%] | Percent Effect [4] [%] | Percent Effect (Trypanosoma cruzi) [%] | Percent Effect [5] [%] | Percent Effect [6] [%] | Percent Effect (Homo sapiens) [%] | Percent Effect [7] [%] | Percent Effect [8] [%] | Percent Effect [9] [%]
Cn1nnc2c1CCN(Cc1nccs1)C2COCc1ccccc1 (configuration not stated) | -2.95 | 2.67 | -19.8 | 5.81 | 1.77 | 5.83 | -8.9 | -0.293 | 7.45 | 8.97 | -0.607
COC(=O)C1CCN(C(=O)CN2CCN(c3cccc(C)c3)CC2)CC1 | -1.93 | 2.74 | 1.05 | 3.16 | -7.54 | -1.6 | 8.65 | 0.408 | 5.21 | 16.1 | -1.41
CCCc1nc(C(=O)N2CCCn3nc(CCC(=O)O)cc3C2)cs1 | -7.52 | 5.41 | 2.34 | 4.25 | 1.54 | 2.38 | 11 | 3.31 | 3.7 | 9.76 | -5.37
Cc1nc(C2CCCN(C(=O)c3ccc(OCC4CC4)cc3)C2)no1 (configuration not stated) | -11 | 15.8 | -2.79 | 21.9 | 10.9 | 3.24 | 7.19 | 0.288 | 5.42 | 25.9 | -8.85
Cc1nsc(C(=O)N2CCc3ccccc3C2)n1 | -7.16 | 13 | -4.33 | -9.01 | 4.44 | -1.94 | 5.22 | 3.35 | 3.17 | 8.97 | -9.64
CCOC1CCCN(C(=O)NCCc2ccn(-c3ccccc3)n2)C1 (configuration not stated) | -2.03 | 20.8 | -1.06 | -7.16 | -0.49 | -2.74 | 12.1 | 0.938 | 5.71 | 18.8 | -17.1
Cc1ccccc1CSc1nc(N)cc(N2C[C@H](O)[C@@H](N(C)C)C2)n1 | -8.01 | 5.41 | -13.8 | 0.783 | 1.07 | 1.24 | 12.6 | 5.8 | 8.6 | 18.5 | -3.84
CCc1csc(C2CCCN(C(=O)c3cnn(CC)c3)C2)n1 (configuration not stated) | -1.78 | -2.63 | 68.6 | -1.18 | -1.46 | 3.55 | 6.04 | 6.86 | 3.19 | -2.6 | -7.82
Cc1nc(-c2ccsc2)ccc1C(=O)O | -3.65 | 4.17 | 0.691 | -1 | 0.68 | 2.65 | 21.9 | -3.42 | 5.26 | 10.3 | -3.62
COCCO[C@H]1CCN(C(=O)c2ccno2)[C@H]1Cc1cnn(C)c1 | -1.65 | -2.7 | -2.17 | -4.71 | -2.54 | 1.67 | 2.79 | -28.8 | 4.95 | -3.66 | 1.61
CCOc1ccccc1-c1noc(CN(C)Cc2cnn(C)c2)n1 | 1.46 | 8.11 | -5.04 | 7.46 | -2.12 | -4.76 | 11.9 | 4.5 | 4.76 | 9.76 | -1.75
Cc1cccc(-c2nc(CN3CCc4cnc(C)nc4C3)no2)c1 | -6.65 | 7.79 | 64 | 10.5 | 0.374 | 1.42 | 0.169 | -1.99 | 10.7 | 9.76 | -4.89
COCCNC(=O)Nc1ccc(-n2cncn2)c(F)c1 | -6.54 | 0 | -12.8 | 0.712 | -4.7 | 0 | 4.51 | 28.2 | 2.45 | 0 | -7.16
CN1CCc2onc(CNc3ncccn3)c2C1 | -7.63 | 2.67 | 0.141 | -6.27 | -7.53 | -53.9 | 3.25 | 3.62 | 0 | 5 | -6.01
CC(C(=O)NCCN1CCCCCC1)n1cncn1 (configuration not stated) | -5.19 | 13.2 | -5.03 | 2.07 | 4.76 | 1.8 | 3.98 | -5.88 | 4.43 | 13.6 | -5.88
CCSc1ccc(C(=O)Nc2c(C)nn(C(C)C)c2C)cn1 | -9.54 | -2.74 | 1.71 | -2.98 | -0.198 | -1.2 | 4.71 | 20.2 | 0 | 1.24 | -2.1
CC(C)[C@H](NC(=O)NC1CCS(=O)(=O)C1)C(=O)NCc1ccccc1Cl (some centres not stated) | -0.711 | -6.67 | 4.79 | 4.22 | -6.88 | -4.05 | 3.51 | -4.73 | -5.29 | -2.56 | 1.25
Cc1cc(C)n(-c2cc(N3CCN(C(=O)C(C)(C)C)CC3)nc(C)n2)n1 | -2.73 | 5.33 | -1.22 | 6.39 | 2.04 | 14.1 | 3.31 | 26.8 | 0.546 | 3.7 | -5.38
Cc1cc(C)c2cc(CNCc3ccccc3)c3nn(C)c(=O)n3c2c1 | -8.18 | 9.46 | -1.18 | 8.69 | 2.96 | -2.09 | 10.3 | 13.4 | 4.3 | 3.9 | -30.5
CCc1noc(C(C)N2CCN(c3ccc(C#N)cc3F)CC2)n1 (configuration not stated) | -1.97 | 5.26 | 2.6 | -3.73 | 7.89 | -8.28 | 21.2 | -24.1 | 6.38 | 13 | -4.69
Cc1ccc(N(C)C2CCN(C(=O)c3ccsc3)CC2)nn1 | -3.77 | 5.2 | 5.3 | 11.4 | 5.62 | -7.47 | 10.6 | 1.47 | 5.83 | 19.5 | -7.83
Cc1nc([C@@H]2C[C@@H]3CCN(C(=O)c4ccnnc4)C[C@H]3O2)sc1C | -3.66 | 18.2 | -2.5 | -0.581 | 5.42 | 1.94 | 14.4 | 16.5 | 4.23 | 16.7 | -7.55

— ChEMBL document CHEMBL3988442, “University of Dundee, Small-Polar-MMV Screening Library” (2021)
